# A selection: hits, their analogues and other compounds. The true share with any hit is near 4.7%.
# DRV1 agonist: qHTS for Agonists of Human Resolvin D1 Receptor DRV1; activation, % at 76.9 µM; AID 1346428, 2018; 2.5% of 48,000 active; Probable G-protein coupled receptor 32 (Homo sapiens), O75388; CHO-K1 GPR32 beta-arrestin PathHunter luminescence, 90 min; zero percent set by DMSO-only wells;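 active means activation of at least 60% and not above a set upper limit, about 1 call in 100 departs from these limits; inconclusive means activation of 40% to 60%, or above that upper limit; inactive means activation under 40%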; further: 0% is about no effect
#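 Engineered CHO-K1 line co-expressing GPR32-ProLink and EA-beta-arrestin. Compound treatment lasted 90 min at 37 °C. Luminescence was recorded after 1 h with substrate at ambient temperature, relative to DMSO basal wells.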
# NTMT1 inhibitor: Primary qHTS for Inhibitors of N-terminal methyltransferase 1 (NTMT1): MTaseGlo Assay. N-terminal Xaa-Pro-Lys N-methyltransferase 1 (Homo sapiens), Q9BV86. Potency, µM (highest dose often 114 µM), inactives show at the highest dose activity change, negative = inhibition, actives largely listed as inhibitors. NTMT1 MTase-Glo SAH luminescence, purified enzyme. 2.5% of 59,000 active;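 further: potency means the concentration at half of the fitted maximal effect; plate controls were DMSO vehicle for no effect and no enzyme for full effect; nearly all actives have a fitted effect of over 65% in size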
# HTT promoter inh: Primary qHTS for Identification of Small Molecule Inhibitors of Huntingtin Promoter Activity; AID 1508623, 2021; HEK293 HTT promoter firefly luciferase reporter, 24 h; 0.93% of 48,000 active; Potency, µM (doses to about 57.5 µM), for inactives: at the top dose activity change, negative = inhibition, usual class: inhibitors; further: potency means the concentration at half of the fitted maximal effect; nearly all actives have a fitted effect of over 50% in size
#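 Quantitative HTS used concentration series of up to 57.5 uM final on HEK293 luciferase reporter cells, 24 h at 37 degrees C. Readout was Dual-Glo firefly luminescence.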
# FH mod: Identification of activators of human fumarate hydratase by quantitative high-throughput screening. Potency, µM (series often up to 79.9 µM), inactives show top-dose activity change, negative = inhibition, actives largely listed as inhibitors. AID 1347055, 2019. Fumarate hydratase, mitochondrial (Homo sapiens), P07954. 0.22% of 54,000 active. FH coupled MDH/diaphorase resazurin fluorescence, 15 min; further: potency means the concentration at half of the fitted maximal effect; on the % scale 0 is the no-effect control and ±100 the full control effect; the screen sought activators but most active calls are inhibition curves; nearly all actives have a fitted effect of over 45% in size
# GALC G270D act: A Novel Cell-Based Assay to Identify Small Molecules for B -Galactocerebrosidase | P54803 | 145M-Twi-hGALC-G270D cells (Twitcher mouse brain line with human GALC G270D), HMU-beta-Gal fluorescence, 48 h | Potency, µM (titrated, usually from 57.5 µM), most hits filed as activators | 0.1% of 45,000 active | AID 1159614, 2016; further: potency means the concentration at half of the fitted maximal effect; 0% is about no effect; nearly all actives have a fitted effect of over 65% in size
# Target sequence (P54803 whole entry G286D): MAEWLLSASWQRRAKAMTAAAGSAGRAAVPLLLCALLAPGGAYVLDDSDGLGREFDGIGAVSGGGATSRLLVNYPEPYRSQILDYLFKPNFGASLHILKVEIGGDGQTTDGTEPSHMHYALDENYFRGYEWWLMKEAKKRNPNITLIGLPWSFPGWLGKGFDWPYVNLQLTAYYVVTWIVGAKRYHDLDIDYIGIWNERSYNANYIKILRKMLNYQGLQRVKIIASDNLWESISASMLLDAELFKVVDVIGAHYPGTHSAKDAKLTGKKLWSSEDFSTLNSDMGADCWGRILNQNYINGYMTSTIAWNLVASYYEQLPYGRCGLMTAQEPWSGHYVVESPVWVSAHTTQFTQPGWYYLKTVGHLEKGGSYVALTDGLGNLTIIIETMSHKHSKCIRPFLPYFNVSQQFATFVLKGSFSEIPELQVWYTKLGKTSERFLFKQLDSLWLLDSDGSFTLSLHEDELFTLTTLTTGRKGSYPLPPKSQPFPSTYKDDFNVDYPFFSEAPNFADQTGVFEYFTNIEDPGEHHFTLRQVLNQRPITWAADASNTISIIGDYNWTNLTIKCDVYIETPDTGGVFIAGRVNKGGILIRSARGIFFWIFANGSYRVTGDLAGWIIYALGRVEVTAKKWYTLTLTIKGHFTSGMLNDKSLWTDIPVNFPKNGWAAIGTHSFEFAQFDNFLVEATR
#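 Fluorogenic HMU-b-Gal hydrolysis (0.1 mM final, pH 5.2 citrate-phosphate with 1 mg/mL sodium taurocholate; carbonate stop buffer) measures mutant GALC activity after compound treatment of live 145M-Twi Twitcher brain cells stably carrying human GALC-G270D, with wild-type GALC line alongside; activation sought.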
# HTT-AS act: Primary qHTS for Identification of Small Molecule Activators of Huntingtin-Antisense Promoter Activity; HEK293 HTT-AS promoter firefly luciferase reporter, 24 h; response scale: percent change from vehicle, -100% = no light; Potency, µM (top dose mostly 57.5 µM), for the others: top-dose activity change, positive = activation, actives largely listed as activators; 0.24% of 48,000 active; further: potency means the concentration at half of the fitted maximal effect; nearly all actives have a fitted effect of over 55% in size
#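 HEK293 cells carrying firefly luciferase reporters were seeded at 2,500 per well in Opti-MEM and cultured for 24 h. They were then treated with compounds at up to 57.5 uM final for 24 h at 37 degrees C before Dual-Glo luminescence readout.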
# * hit, by the source's call; i = inactive; ? = inconclusive; / = no result shown; ! = not confirmed by another sample; [ ] = another dose, or the depositor's remark. Unless noted, the call rests on the fitted dose curve; in most records, active means well fitted curve in the direction sought with a large enough effect; inconclusive means small, poorly fitted or top-dose-only effect, or another doubt; inactive means no such curve, though single readings can be large; an effect the other way counts as inactive or inconclusive.
SMILES,DRV1 agonist,NTMT1 inhibitor,HTT promoter inh,FH mod,GALC G270D act,HTT-AS act
Cc1cc2c(F)c(Oc3ncnn4cc(OCC(C)OC(=O)C(C)N)c(C)c34)ccc2[nH]1 (stereo not given),/,?,/,-29%,/,/
O=C(O)c1ccc(O)c2ncc(N3CCCN(C4CCCC4)CC3)cc12,/,-1%,/,/,/,/
COc1cccc(NC(CNS(=O)(=O)c2ccc(Cl)cc2)c2ccccc2)c1 (stereo not given),77*,3%,?,?,i,-41%
O=C(Nc1ccc(F)c(Cl)c1)C1CCCN(c2cnccn2)C1 (stereo not given),5,2%,-11%,2%,i,9%
COc1ccccc1CNC(=O)C(=O)NCC(c1cccnc1)N1CCN(c2ccc(F)cc2)CC1 (stereo not given),2,3%,?,-6%,i,-46%
O=C(Nc1ccc(N2CCC(N3CCCCC3)CC2)c(C(=O)O)c1)c1ccccc1,26,50µM*,-7%,-4%,i,18%
COc1ccc(C2C(C(=O)O)C(C(=O)O)C2c2ccc(OC)cc2O[C@@H]2O[C@H](CO)[C@@H](O)[C@H](O)[C@H]2O)c(O[C@@H]2O[C@H](CO)[C@@H](O)[C@H](O)[C@H]2O)c1 (stereo not given in full),/,3%[12.6 µM],/,-10%[20.6 µM],/,/
CCOc1cc2c(c(F)c1OCC)C(=N)N(CC(=O)c1cc(N3CCOCC3)c(OC)c(C(C)(C)C)c1)C2,/,32µM*!,?,1%,/,-31%
Cc1ccc(Cn2c(C(=O)O)c(CNCc3cccs3)c3ccc(C)cc32)cc1,111*,-8%,?,-25%,i,-32%
C=CC(=O)N1CCCN(c2cc(NCCC(=O)O)nc(-c3ccccn3)n2)CC1,/,10%[57.5 µM],/,?,/,/
COc1ccc(-c2nnc(Nc3ccc(OCC(N)=O)cc3)c3ccccc23)cc1,10,/,/,/,/,/
O=C(/C=C/c1cn(CC(O)CN2CCCCCC2)c2ccccc12)c1ccccc1 (stereo not given),4,?,-6%,-23%,?,-15%
Cc1cccc(NC(=O)c2cnn3c(C)cc(C)nc23)c1,/,-1%,/,/,/,/
COCCCNC(=O)Cn1c(=O)n(-c2ccc(Cl)cc2)c(=O)c2c3c(sc21)CCCCC3,60*,1%,-12%,1%,i,-10%
CCOC(=O)c1cnn(-c2ccc(C(=O)Nc3cc(OC)c(OC)c(OC)c3)cc2)c1N,-3,89µM*,-19%,-24%,i,-17%
Nc1cccc(-c2cc3c(Oc4cccc(O)c4)ncnc3[nH]2)c1,/,22µM*!,?,-1%,/,-21%
CCCCn1c(=N)n(CCCOc2ccc(F)cc2)c2ccccc21,76*,-14%,-30%,11%,i,-25%
CNc1nc(Cc2ccccc2)nc2c1CCNC[C@@H]2C,/,7%[57.5 µM],/,1%,/,/
CC(C)[C@@H](c1ccc(C(F)(F)F)cc1CN(Cc1cc(C(F)(F)F)cc(C(F)(F)F)c1)c1nnn(C)n1)N1CCC(C(=O)O)CC1,/,-1%[57.5 µM],/,-15%,/,/
C[C@@H]1O[C@@H](O[C@H]2[C@H](O[C@H]3CC[C@@]4(C)C(CC[C@]5(C)C4CC=C4[C@@H]6CC(C)(C)CC[C@]6(C(=O)O)CC[C@]45C)[C@]3(C)CO)OC[C@H](O)[C@@H]2O)[C@H](O)[C@H](O[C@@H]2OC[C@@H](O)[C@H](O)[C@H]2O)[C@H]1O (stereo not given in full),/,-4%[12.6 µM],/,1%[20.6 µM],/,/
Cc1nn(-c2ccc(F)cc2)c(-n2cccc2)c1C(=O)NCCCN1CCN(c2ccccc2F)CC1,110*,8%,?,-9%,i,-31%
Cc1ccc(C(=O)N2CCc3cc(-c4nc(NC(=O)Cc5ccc6c(c5)OCO6)sc4C)ccc32)cc1,/,14%,/,/,/,/
CC1CCN(c2ccc(NC(=O)c3cccc(Cl)c3)cc2C(=O)O)CC1,2,45µM*,-9%,-14%,i,6%
CC(C)(Sc1ccc(CCN(CCCCC2CCCCC2)C(=O)NC2CCCCC2)cc1)C(=O)O,-6,32µM*!,-2%,25µM*!,/,-3%
c1ccc(N2CCN(c3ncnc4c3nc3n4CCCC3)CC2)cc1,?,0%,13µM*,-4%,i,-65%
SMILES,DRV1 agonist,NTMT1 inhibitor,HTT promoter inh,FH mod,GALC G270D act,HTT-AS act
C=C1CC/C=C(/CO)C(=O)C[C@@H]2[C@@H]1CC2(C)C,/,-22%[57.5 µM],/,-3%,/,/
O=C(Cn1c(=O)n(Cc2ccc(F)cc2)c(=O)c2sc3ccccc3c21)NCc1ccccc1Cl,0,89µM*,-8%,-12%,i,-1%
CCCn1c(=O)c2[nH]c(-c3ccc(OCC(=O)O)cc3)nc2n(CCC)c1=O,/,2%[57.5 µM],/,0%,/,/
C=Cc1ccc(Cn2c(C)c(CNCCc3ccc(OCC)cc3)c(C(=O)O)c2C)cc1,68*,-18%,0%,-2%,i,-29%
CCO[C@H]1CN(C2CCC(O)(c3ccc4c(c3)OCO4)CC2)C[C@@H]1NC(=O)CNC(=O)c1cccc(C(F)(F)F)c1 (stereo not given in full),/,0%[57.5 µM],/,8%,/,/
COC(=O)c1ccc2nc(NC3=NC(c4[nH]ncc4Cl)C4=C(CCCC4=O)N3)oc2c1 (stereo not given),/,-18%,/,/,/,/
CC(C)Oc1ccc(C(=O)N2CCC(c3nc4ccccc4s3)CC2)cc1,4,-3%,-20%,-10%,i,-8%
O=C(Nc1nc2cccc(-c3ccc(CN4CCS(=O)(=O)CC4)cc3)n2n1)C1CC1,/,4%,25%,10%,/,24µM*
CCOC(=O)c1ccc(NC(=O)c2c(NCc3cccc(OC)c3OC)sc3c2CCC3)cc1,-12,56µM*,0%,-7%,i,-3%
CC(=O)Nc1sc2c(c1-c1ccc(C(N)=O)cc1)CCNC2,/,-11%,/,/,/,/
O=C(Nc1ccc(C(F)(F)F)cc1)c1cc(S(=O)(=O)N2CCCc3ccccc32)ccc1F,-12,3%,?,?,i,-74%
COc1ccc(C(=O)CSc2nc(C)cc(C)c2C(=O)Nc2ccccc2C)cc1,-21,2.8µM*,-27%,-28%,i,-6%
CCOc1ccc(NC(=O)CN2CCSc3ccc(S(=O)(=O)N4CCCC4)cc32)cc1,0,-7%,25µM*,-20%,i,-39%
CCc1nonc1NC(=O)c1oc2ccc(C)cc2c1C,3,0%,60%,-16%,i,?
COc1cc(C(=O)Nc2nc(-c3ccccc3)cs2)ccc1NS(=O)(=O)c1ccc(C)cc1,/,6%[57.5 µM],/,/,/,/
